The full data set covers some 8,800 targets. This sample favours those with a hit. About 0.5% of all pairs of compound and target were hits.
Assays:
Test in all cases: log2 fold change, soluble protein after heating vs DMSO (PISA); higher = thermal stabilisation; K562 lysate, 10 uM; active = over 0.2 and 3.5 SD of the protein, either way, in both replicates (recomputed)
[1] = compound: C1=CC=C(C=C1)[C@H](COC2=CC3=C(C=C2)NC(=O)N3)NC(=O)C4=CC=CN(C4=O)CC5=CC(=C(C=C5)F)F
Outline: (§1)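 A 30 min treatment with 10 μM compound was applied to crude K562 extract at 1 mg/mL protein in PBS pH 7.4 with 1 mM MgCl2. Heating for 3 min spanned 48°C-58°C, after which aliquots were pooled, adjusted to 0.5% NP-40 at 4°C and spun at 21,000xg for 90 min. TMTpro 16plex LC-MS/MS of the supernatant, with channel sums equalised, gave values recorded as log-two fold change in thermal stability against solvent controls, from duplicates.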

[2] = compound: CC1=C(SC2=C1C(=N[C@H](C3=NN=C(N32)C)CC(=O)N)C4=CC=C(C=C4)Cl)C
Outline: as §1

[3] = compound: CC1=C2C(=CC=C1)N=C(N(C2=O)C3=CC=CC=C3C)CN4C=NC5=C(N=CN=C54)N
Outline: as §1

[4] = compound: Cc1sc2c(c1C)C(c1ccc(Cl)cc1)=N[C@@H](CC(=O)OC(C)(C)C)c1nnc(C)n1-2
Outline: as §1

[5] = compound: c1ccc([C@@H]2C[C@H]2NC2CCNCC2)cc1
Outline: as §1

Measured: log2 fold change

TUBB6 (UniProt Q9BUF5)
Sequence of UniProt Q9BUF5 (Q9BUF5 whole entry, looked up): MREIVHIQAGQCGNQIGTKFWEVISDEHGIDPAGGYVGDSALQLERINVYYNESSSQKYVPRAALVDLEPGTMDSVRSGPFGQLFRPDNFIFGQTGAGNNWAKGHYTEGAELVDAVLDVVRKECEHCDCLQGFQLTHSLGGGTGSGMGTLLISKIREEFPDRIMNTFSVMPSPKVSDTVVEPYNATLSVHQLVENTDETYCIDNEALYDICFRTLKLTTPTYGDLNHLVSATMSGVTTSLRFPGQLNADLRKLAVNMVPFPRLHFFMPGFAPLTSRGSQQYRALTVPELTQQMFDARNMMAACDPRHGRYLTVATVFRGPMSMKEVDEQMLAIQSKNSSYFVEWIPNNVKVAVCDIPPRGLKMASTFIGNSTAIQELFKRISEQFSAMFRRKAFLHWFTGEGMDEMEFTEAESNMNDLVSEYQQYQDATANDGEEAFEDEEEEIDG
inactive: [1] -0.005 | [2] 0.033 | [3] 0.02 | [4] 0.017 | [5] 0.027

TTC37 (UniProt Q6PGP7)
inactive: [1] -0.08 | [2] 0.044 | [3] 0.16 | [4] -0.3

UBR3 isoform 4 (UniProt Q6ZT12)
inactive: [1] -0.027 | [2] -0.032 | [3] 0.009 | [4] -0.016 | [5] 0.076

TPM3 isoform 2 (UniProt P06753)
Sequence of UniProt P06753 (P06753 whole entry, looked up): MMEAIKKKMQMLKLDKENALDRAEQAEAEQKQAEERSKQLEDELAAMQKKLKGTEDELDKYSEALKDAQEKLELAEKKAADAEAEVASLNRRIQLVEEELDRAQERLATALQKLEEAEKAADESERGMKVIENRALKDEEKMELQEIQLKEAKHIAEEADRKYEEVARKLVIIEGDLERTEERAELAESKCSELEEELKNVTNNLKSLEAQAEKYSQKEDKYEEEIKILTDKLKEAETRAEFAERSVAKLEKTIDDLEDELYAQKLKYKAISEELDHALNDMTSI
inactive: [1] -0.02 | [2] 0.01 | [3] -0.025 | [4] -0.009 | [5] 0.056

UFM1 (UniProt P61960)
Sequence of UniProt P61960 (P61960 whole entry, looked up): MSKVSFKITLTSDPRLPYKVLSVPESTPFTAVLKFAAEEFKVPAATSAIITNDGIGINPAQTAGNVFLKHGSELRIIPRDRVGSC
inactive: [1] 0.015 | [2] -0.085 | [3] -0.103 | [4] -0.019 | [5] 0.297

TMEM87A (UniProt Q8NBN3)
inactive: [1] 0.066 | [2] -0.014 | [3] -0.011 | [4] -0.011 | [5] -0.128

TECR (UniProt Q9NZ01)
Sequence of UniProt Q9NZ01 (Q9NZ01 whole entry, looked up): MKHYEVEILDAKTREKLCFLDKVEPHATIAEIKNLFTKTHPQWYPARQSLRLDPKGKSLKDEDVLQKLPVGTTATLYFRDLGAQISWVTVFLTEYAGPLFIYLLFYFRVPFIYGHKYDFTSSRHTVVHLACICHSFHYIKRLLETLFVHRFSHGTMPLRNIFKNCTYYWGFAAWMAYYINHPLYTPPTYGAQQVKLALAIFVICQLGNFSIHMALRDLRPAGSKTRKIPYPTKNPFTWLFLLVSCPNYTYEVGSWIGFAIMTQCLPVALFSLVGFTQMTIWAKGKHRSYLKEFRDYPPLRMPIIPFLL
inactive: [1] -0.131 | [2] 0.083 | [3] 0.015 | [4] 0.017 | [5] 0.046

TRMT12 (UniProt Q53H54)
inactive: [1] 0.104 | [2] -0.023 | [3] -0.007 | [4] -0.061 | [5] 0.076

TFIP11 (UniProt Q9UBB9)
Sequence of UniProt Q9UBB9 (Q9UBB9 whole entry, looked up): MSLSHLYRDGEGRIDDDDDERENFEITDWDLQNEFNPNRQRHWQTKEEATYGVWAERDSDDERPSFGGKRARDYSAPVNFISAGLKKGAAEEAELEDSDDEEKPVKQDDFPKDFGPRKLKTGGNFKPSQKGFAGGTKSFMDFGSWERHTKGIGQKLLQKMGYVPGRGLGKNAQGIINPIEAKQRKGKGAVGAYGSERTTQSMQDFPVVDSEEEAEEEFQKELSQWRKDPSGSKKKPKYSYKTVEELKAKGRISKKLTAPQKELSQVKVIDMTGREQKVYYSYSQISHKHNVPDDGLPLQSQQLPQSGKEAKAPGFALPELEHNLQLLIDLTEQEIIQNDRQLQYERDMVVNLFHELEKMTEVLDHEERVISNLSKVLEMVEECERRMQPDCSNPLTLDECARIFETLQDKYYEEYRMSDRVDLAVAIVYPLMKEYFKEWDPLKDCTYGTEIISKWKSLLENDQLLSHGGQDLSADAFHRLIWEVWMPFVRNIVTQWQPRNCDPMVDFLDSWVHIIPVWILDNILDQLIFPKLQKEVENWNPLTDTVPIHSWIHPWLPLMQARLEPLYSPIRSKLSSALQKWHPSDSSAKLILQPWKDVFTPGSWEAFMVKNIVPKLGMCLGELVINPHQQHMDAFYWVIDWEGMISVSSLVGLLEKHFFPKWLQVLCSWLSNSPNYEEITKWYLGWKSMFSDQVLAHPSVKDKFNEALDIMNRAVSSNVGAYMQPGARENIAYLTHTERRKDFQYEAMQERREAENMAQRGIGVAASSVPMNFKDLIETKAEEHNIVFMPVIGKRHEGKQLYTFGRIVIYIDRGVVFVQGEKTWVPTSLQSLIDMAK
inactive: [1] -0.033 | [2] -0.022 | [3] 0.007 | [4] -0.002 | [5] 0.044

TCF12 isoform 3 (UniProt Q99081)
inactive: [1] 0.062 | [2] -0.072 | [3] 0.014 | [4] -0.048 | [5] -0.046

UBA1 (UniProt P22314)
inactive: [1] -0.018 | [2] 0.043 | [3] 0 | [4] 0.045 | [5] 0.04

TDRKH (UniProt Q9Y2W6)
inactive: [1] -0.02 | [2] -0.028 | [3] 0.1 | [4] 0.005 | [5] -0.053

TTC12 isoform 2 (UniProt Q9H892)
inactive: [1] -0.123 | [2] -0.131 | [3] 0.033 | [4] 0.044 | [5] 0.058

TDRD3 isoform 3 (UniProt Q9H7E2)
inactive: [1] 0.082 | [2] 0.037 | [3] 0.027 | [4] 0.065 | [5] -0.01

TLK1 isoform 2 (UniProt Q9UKI8)
inactive: [1] 0.005 | [2] -0.02 | [3] -0.026 | [4] -0.025 | [5] -0.072

TPD52L2 isoform 7 (UniProt O43399)
inactive: [1] 0.046 | [2] -0.036 | [3] -0.024 | [4] 0.024 | [5] -0.058

UBTF (UniProt P17480)
inactive: [1] -0.031 | [2] 0.028 | [3] -0.012 | [4] 0.007 | [5] 0.069

TUBB2A (UniProt Q13885)
inactive: [1] 0.017 | [2] 0.01 | [3] 0 | [4] 0.003 | [5] -0.015

TBC1D8B (UniProt Q0IIM8)
inactive: [1] -0.086 | [2] -0.078 | [3] -0.038 | [4] -0.013 | [5] -0.101

TUBA1C (UniProt Q9BQE3)
Sequence of UniProt Q9BQE3 (Q9BQE3 whole entry, looked up): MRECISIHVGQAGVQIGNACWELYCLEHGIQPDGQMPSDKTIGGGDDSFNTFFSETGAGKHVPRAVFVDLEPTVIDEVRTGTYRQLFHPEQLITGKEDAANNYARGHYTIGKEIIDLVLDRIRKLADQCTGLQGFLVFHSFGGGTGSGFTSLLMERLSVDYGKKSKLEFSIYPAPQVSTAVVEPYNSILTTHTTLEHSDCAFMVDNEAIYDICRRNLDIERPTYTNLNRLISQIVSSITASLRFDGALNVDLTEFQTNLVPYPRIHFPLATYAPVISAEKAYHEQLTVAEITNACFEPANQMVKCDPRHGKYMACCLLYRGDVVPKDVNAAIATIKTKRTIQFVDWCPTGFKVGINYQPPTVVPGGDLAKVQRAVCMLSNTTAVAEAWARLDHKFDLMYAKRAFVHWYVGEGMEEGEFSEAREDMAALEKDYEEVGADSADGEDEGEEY
inactive: [1] 0.043 | [2] 0.03 | [3] 0.023 | [4] 0.003 | [5] -0.006

TCAF2 (UniProt A6NFQ2)
inactive: [1] 0.159 | [2] 0.091 | [3] 0.027 | [4] 0.007 | [5] 0.042

TTC4 (UniProt O95801)
inactive: [1] -0.018 | [2] -0.003 | [3] 0.001 | [4] 0.033 | [5] -0.013

TBC1D23 (UniProt Q9NUY8)
inactive: [1] 0.007 | [2] 0.01 | [3] -0.017 | [4] 0.016 | [5] -0.024

TRMT2A (UniProt Q8IZ69)
inactive: [1] 0.003 | [2] 0.02 | [3] 0.003 | [4] 0.02 | [5] 0.027

TRIP12 isoform 2 (UniProt Q14669)
inactive: [1] -0.043 | [2] 0.07 | [3] -0.018 | [4] 0 | [5] 0.062

TMPO (UniProt P42167)
inactive: [1] -0.017 | [2] 0.044 | [3] -0.042 | [4] 0.042 | [5] -0.023

TMEM87B (UniProt Q96K49)
inactive: [2] 0.02 | [3] 0.075 | [4] 0.001 | [5] 0.038
active: [1] 0.529

TMEM97 (UniProt Q5BJF2)
inactive: [1] 0.048 | [2] 0.015 | [3] -0.016 | [4] -0.081 | [5] -0.153

TLK2 isoform 2 (UniProt Q86UE8)
inactive: [1] 0.014 | [2] -0.027 | [3] 0.033 | [4] -0.015 | [5] -0.075

UBXN2B (UniProt Q14CS0)
Sequence of UniProt Q14CS0 (Q14CS0 whole entry, looked up): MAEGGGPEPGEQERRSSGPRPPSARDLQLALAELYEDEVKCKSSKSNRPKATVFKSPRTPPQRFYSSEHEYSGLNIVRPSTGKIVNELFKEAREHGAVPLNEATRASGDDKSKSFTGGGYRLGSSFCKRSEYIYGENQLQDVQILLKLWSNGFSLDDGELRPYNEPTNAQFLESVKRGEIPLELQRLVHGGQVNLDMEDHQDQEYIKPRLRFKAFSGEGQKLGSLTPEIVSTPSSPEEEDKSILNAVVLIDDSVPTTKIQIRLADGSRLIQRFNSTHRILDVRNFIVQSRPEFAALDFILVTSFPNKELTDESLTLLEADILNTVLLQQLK
inactive: [1] 0.028 | [2] -0.03 | [3] 0.019 | [4] 0.042 | [5] 0.014

TTMP isoform 3 (UniProt Q5BVD1)
inactive: [1] -0.051 | [2] 0.091 | [3] 0.135 | [4] -0.148 | [5] -0.498

TJP1 (UniProt G3V1L9)
inactive: [1] -0.025 | [2] -0.014 | [3] 0.127 | [4] 0.009 | [5] -0.007

TERF2IP (UniProt Q9NYB0)
inactive: [1] 0.023 | [2] -0.006 | [3] -0.077 | [4] -0.03 | [5] 0.116

TRADD (UniProt Q15628)
inactive: [1] -0.051 | [2] -0.016 | [3] 0.112 | [4] 0.05 | [5] 0.033

UBE2H (UniProt P62256)
inactive: [1] 0.024 | [2] 0.02 | [3] 0.012 | [4] -0.046 | [5] 0.095

TBC1D2B (UniProt Q9UPU7)
Sequence of UniProt Q9UPU7 (Q9UPU7 whole entry, looked up): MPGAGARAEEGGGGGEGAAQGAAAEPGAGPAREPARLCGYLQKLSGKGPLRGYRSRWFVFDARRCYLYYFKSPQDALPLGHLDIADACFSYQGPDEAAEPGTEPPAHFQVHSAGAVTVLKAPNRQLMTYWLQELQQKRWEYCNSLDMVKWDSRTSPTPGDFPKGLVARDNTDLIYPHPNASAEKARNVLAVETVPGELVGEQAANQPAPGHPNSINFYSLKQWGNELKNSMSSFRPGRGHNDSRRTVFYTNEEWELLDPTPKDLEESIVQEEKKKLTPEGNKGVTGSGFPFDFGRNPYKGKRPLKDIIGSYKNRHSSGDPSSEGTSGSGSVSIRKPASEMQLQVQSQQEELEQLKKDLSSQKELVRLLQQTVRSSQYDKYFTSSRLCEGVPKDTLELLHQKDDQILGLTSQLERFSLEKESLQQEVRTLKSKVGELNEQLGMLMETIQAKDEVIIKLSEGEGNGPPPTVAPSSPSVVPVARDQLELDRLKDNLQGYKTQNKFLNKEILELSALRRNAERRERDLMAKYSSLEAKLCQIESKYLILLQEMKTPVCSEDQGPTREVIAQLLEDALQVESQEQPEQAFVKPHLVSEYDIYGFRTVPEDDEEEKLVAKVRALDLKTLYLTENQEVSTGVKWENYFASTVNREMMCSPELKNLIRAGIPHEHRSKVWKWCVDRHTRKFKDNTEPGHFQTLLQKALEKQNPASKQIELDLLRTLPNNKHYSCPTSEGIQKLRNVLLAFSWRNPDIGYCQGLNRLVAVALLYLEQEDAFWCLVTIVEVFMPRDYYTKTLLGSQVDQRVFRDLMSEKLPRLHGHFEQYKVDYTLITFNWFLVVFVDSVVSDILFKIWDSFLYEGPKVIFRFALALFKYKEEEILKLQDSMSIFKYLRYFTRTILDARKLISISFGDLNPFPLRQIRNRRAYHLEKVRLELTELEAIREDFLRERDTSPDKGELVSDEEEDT
inactive: [1] -0.024 | [2] 0.139 | [3] -0.048 | [4] -0.065 | [5] -0.008

TUBB4B (UniProt P68371)
inactive: [1] 0.001 | [2] 0.03 | [3] 0.018 | [4] 0.042 | [5] 0.049

UBXN10 (UniProt Q96LJ8)
inactive: [1] -0.032 | [2] 0.048 | [3] 0.056 | [4] 0.095 | [5] 0.022

TCP11L1 (UniProt Q9NUJ3)
inactive: [1] -0.023 | [2] -0.031 | [3] -0.02 | [4] -0.021 | [5] -0.095

TBRG4 (UniProt Q969Z0)
inactive: [1] -0.071 | [2] 0.024 | [3] 0.018 | [4] 0.052 | [5] 0.094

THOC5 (UniProt Q13769)
Sequence of UniProt Q13769 (Q13769 whole entry, looked up): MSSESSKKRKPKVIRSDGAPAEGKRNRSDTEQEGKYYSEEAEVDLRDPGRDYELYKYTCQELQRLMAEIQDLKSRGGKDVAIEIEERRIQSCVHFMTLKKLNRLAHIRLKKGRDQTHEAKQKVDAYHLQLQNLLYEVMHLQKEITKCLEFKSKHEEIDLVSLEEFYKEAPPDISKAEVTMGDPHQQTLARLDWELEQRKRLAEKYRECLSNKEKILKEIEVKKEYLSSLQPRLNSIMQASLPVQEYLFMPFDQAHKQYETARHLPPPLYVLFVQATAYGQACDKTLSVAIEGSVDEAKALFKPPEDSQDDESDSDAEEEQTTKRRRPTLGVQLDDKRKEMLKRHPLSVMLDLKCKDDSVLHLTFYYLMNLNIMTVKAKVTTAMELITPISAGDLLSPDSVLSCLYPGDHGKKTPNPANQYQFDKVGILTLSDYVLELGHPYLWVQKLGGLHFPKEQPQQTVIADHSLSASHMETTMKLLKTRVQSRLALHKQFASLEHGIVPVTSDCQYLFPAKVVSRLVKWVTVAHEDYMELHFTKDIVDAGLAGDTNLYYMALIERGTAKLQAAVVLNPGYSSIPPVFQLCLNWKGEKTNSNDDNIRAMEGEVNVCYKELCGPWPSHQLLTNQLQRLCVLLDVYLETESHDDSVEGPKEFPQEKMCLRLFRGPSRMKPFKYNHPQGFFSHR
inactive: [1] 0.026 | [2] 0.048 | [3] 0.016 | [4] -0.01 | [5] 0.006

TK1 (UniProt K7ERV3)
inactive: [1] -0.044 | [2] 0.007 | [3] -0.017 | [4] -0.002 | [5] -0.037

TBK1 (UniProt Q9UHD2)
inactive: [1] -0.012 | [2] 0.021 | [3] -0.031 | [4] -0.003 | [5] -0.023

TOR3A (UniProt Q9H497)
inactive: [1] -0.009 | [2] -0.025 | [3] 0.013 | [4] 0.018 | [5] -0.008

TUBGCP3 (UniProt Q96CW5)
inactive: [1] -0.007 | [2] -0.004 | [3] 0.011 | [4] 0.008 | [5] 0.037

TIAL1 isoform 2 (UniProt Q01085)
inactive: [1] 0.068 | [2] 0.017 | [3] -0.02 | [4] 0.031 | [5] -0.021

UBP1 (UniProt Q9NZI7)
Sequence of UniProt Q9NZI7 (Q9NZI7 whole entry, looked up): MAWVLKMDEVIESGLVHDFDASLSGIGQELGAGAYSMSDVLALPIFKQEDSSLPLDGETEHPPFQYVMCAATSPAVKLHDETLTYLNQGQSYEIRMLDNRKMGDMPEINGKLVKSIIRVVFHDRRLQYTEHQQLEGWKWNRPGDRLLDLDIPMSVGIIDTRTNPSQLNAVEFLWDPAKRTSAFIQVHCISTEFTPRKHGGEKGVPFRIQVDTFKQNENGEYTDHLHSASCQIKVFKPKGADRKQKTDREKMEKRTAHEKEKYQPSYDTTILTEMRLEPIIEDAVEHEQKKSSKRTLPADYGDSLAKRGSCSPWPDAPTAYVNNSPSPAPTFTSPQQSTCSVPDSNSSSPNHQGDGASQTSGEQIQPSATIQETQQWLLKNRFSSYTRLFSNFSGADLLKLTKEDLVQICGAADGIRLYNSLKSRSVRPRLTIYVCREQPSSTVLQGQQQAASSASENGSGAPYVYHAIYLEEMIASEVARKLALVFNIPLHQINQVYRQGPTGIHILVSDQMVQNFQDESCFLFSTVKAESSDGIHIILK
inactive: [1] 0.082 | [2] -0.057 | [3] -0.018 | [4] 0.009 | [5] 0.056

TXNIP (UniProt Q9H3M7)
inactive: [1] 0.056 | [2] 0.005 | [3] 0.029 | [4] 0.016 | [5] 0.087

TTK (UniProt P33981)
inactive: [1] -0.016 | [2] -0.003 | [3] 0.068 | [4] 0.02 | [5] 0.003

TRIM23 (UniProt P36406)
inactive: [1] 0.036 | [2] -0.05 | [3] 0.052 | [4] 0.034 | [5] -0.275

TMEM164 (UniProt Q5U3C3)
inactive: [1] -0.13 | [2] -0.155 | [3] 0.111 | [4] -0.217 | [5] -0.543

TBC1D20 isoform 3 (UniProt Q96BZ9)
inactive: [1] -0.08 | [2] -0.07 | [3] 0.005 | [4] -0.007 | [5] 0.015

UBXN6 (UniProt Q9BZV1)
inactive: [1] -0.03 | [2] 0.027 | [3] 0.03 | [4] 0.022 | [5] 0.031
